Reference: PubChem BioAssay AID686970 (National Center for Advancing Translational Sciences (NCATS), 2013)
In all, about 360,000 compounds went through this assay and about 6,000 (1.7%) were called active. Not shown: some 8% with an inconclusive outcome. The sample holds actives, similar compounds and a random draw of the others, so the mix is not that of the screen. The call rests on the fitted dose curve; in most records, active means well fitted cell-killing curve with a large enough effect; inconclusive means small, poorly fitted or top-dose-only effect, or effect the other way; inactive means flat fitted curve, though single readings scatter.

Test: qHTS for induction of synthetic lethality in tumor cells producing 2HG: qHTS for the HT-1080-NT fibrosarcoma cell line; further: nearly all actives have a fitted effect of over 55% in size
Conditions: HT-1080-NT fibrosarcoma viability, CellTiter-Glo ATP luminescence, 48 h; series mostly up to 46.1 µM; activity, negative = less viability: at the top concentration
Text: Unbiased genomic sequencing for 22 glioma genomes found recurrent mutation of IDH1 on chromosome 2q33, a gene encoding the cytosolic isoform of IDH1 associated with the tricarboxylic acid cycle (TCA) that catalyzes the oxidative decarboxylation of isocitrate, yielding alpha-ketoglutarate and CO2 via NADP+ to NADPH conversion. Subsequent studies confirmed the recurrent IDH mutations in up to 70% of secondary gliomas and in 10% of AML cases. In addition, the somatic mutation of cancer-associated IDH1 is a point mutation resulting in various amino-acid substituents at Arginine132 (IDH1 R132), a key residue found in the enzyme's active site that when mutated, results in the loss-of-function in metabolizing isocitrate but confers a gain-of-function to produce the oncometabolite 2-hydroxyglutarate (2HG). This in effect defines IDH1 as an oncogene and provides an extraordinary opportunity to discover chemical probes against mutant IDH1 that may translate into much needed new therapies for glioma and AML patients.
This assay aims to perform a synthetic lethal screen for chemical probes specific for 2HG-producing tumor cells using matched paired cell lines (1) HT-1080-NT fibrosarcoma cell line that overproduces 2HG and (2) HT-1080-IDH1KD cell line which has IDH1 expression knocked-down. Desirable compounds are toxic to the NT fibrosarcoma cells but not to the IDH1KD cell line. The data in this AID corresponds to the results of the qHTS against the HT-1080-NT fibrosarcoma cell line.
[1] Dang L, Jin S, Su SM. IDH mutations in glioma and acute myeloid leukemia. Trends of Mol Med. 2010; 16(9): 387-97.
[2] Dang L et al. Cancer-associated IDH1 mutations produce 2-hydroxyglutarate. Nature. 2010; 465(7300):966.
NIH Molecular Libraries Probe Production Centers Network [MLPCN]
NIH Chemical Genomics Center [NCGC]
Assay Submitter (PI): Lenny Dang Ph.D., Agios Pharmaceuticals
Suspensions of trypsinized HT-1080-NT cells were dispensed into white, tissue culture-treated, solid 1536-well plates at 5uL/well (750 cells/well final concentration) in RPMI medium supplemented with 5% FBS. Plates were incubated at 37 degrees C for 2 hours, after which 23 nL of compounds or DMSO were delivered to each well using a pin tool. Plates were then incubated at 37 degrees C for an additional 48 hours. CellTiter-Glo viability reagent (Promega) was dispensed into wells (2.5uL/well) and incubated at room temperature for 10 minutes. The plates were measured on a PerkinElmer ViewLux plate reader for luminescent signal (clear filter, 1 sec exp). DMSO-treated control wells and media-only (no cells) control wells were used to normalize %Activity of identified toxic compounds; DMSO-treated wells corresponded to 0%Activity (100% viability), while media-only controls were used to normalize 100%Activity (0% viability).
Concentration-response curves were fitted to the signals arising from the resulting luminescence. The concentration-effect curves were then classified based on curve quality (r2), response magnitude and degree of measured activity, and compounds were subsequently categorized based on their curve class.
Potency means the concentration at half of the fitted maximal effect.

Compound | activity, negative = less viability | Potency
CCN(/N=C/c1ccccc1)c1cc(=O)n(C)c(=O)[nH]1 | 12.6% (inactive) | –
CS(=O)(=O)/C(C#N)=C/c1cccn1S(=O)(=O)c1ccc([N+](=O)[O-])cc1 | 5.67% (inactive) | –
CCN1/C(=C/C(=S)Nc2ccccc2)Sc2ccccc21 | – | 6.51 µM (active)
CCCCN1CC(N2CCN(Cc3cccc(C)c3)CC2)CS1(=O)=O (stereo not given) | 13.1% (inactive) | –
CC1=CC(C)(C)NC(=S)N1NC(=O)c1ccccc1Cl | 6.28% (inactive) | –
O=C(Nc1nnc(S(=O)(=O)N2CCCCCC2)s1)c1cccc(Br)c1 | – | 23.1 µM (active)
CN(C)S(=O)(=O)Oc1ccccc1C(=O)Nc1ccccc1Cl | 0.81% (inactive) | –
COc1ccc(NC(=O)c2c(C)oc3c2CCCC3)cc1 | 0.683% (inactive) | –
O=C(Nc1cc(Br)ccc1F)c1nc[nH]c1C(=O)NCc1ccccc1 | -4.69% (inactive) | –
COc1ccc(CNC(=O)CCN2C(=O)c3ccccc3C2=O)cc1 | 14.4% (inactive) | –
N#Cc1ccc(-c2nc3c(Cl)cc(C(F)(F)F)cn3c2Cc2ccccc2C(F)(F)F)cc1 | 13.4% (inactive) | –
CCOC1=C2[C@H]([C@H]3C(=O)N(c4ccccc4)C(=O)[C@H]3C1)[C@@H](c1ccccc1)N(S(=O)(=O)c1ccc(C)cc1)[C@H]2c1ccccc1 | 24.4% (inactive) | –
COc1ccccc1Cc1c(-c2ccc(Cl)cc2)nc2ccc(Cl)cn12 | -12.4% (inactive) | –
COc1ccc(-c2c(C)cc3oc(=O)cc(-c4ccccc4)c3c2C)cc1OC | 7.56% (inactive) | –
Nc1ncnc2c1ncn2[C@@H]1O[C@H](C(=O)NS(=O)(=O)c2c(Cl)nc3sccn23)[C@@H](O)[C@H]1O | 4.2% (inactive) | –
COc1cccc(C(NC(C)=O)c2nc(-c3ccccc3OC)cs2)c1 (stereo not given) | -1.79% (inactive) | –
COc1ccc(-c2c(C)cc3oc(=O)cc(-c4ccccc4)c3c2C)cc1F | 10.6% (inactive) | –
COc1cccc(-c2ccc3c(c2)N(Cc2ccccc2OC)C(=O)C(C)S3)c1 (stereo not given) | 14% (inactive) | –
O=C(NC(=O)c1ccccc1)Nc1ccccc1O | -9.01% (inactive) | –
COc1ccccc1NC(=O)C1=C(C)NC(=O)NC1c1ccc(C)s1 (stereo not given) | 15.5% (inactive) | –
CC(C)OC(=O)c1ccc(NCc2cc(O)ccc2O)cc1Cl | – | 20.6 µM (active)
COc1ccc(CCNC(=O)Nc2ccc3c(c2)c(=O)n(C)n3C)cc1OC | 18.5% (inactive) | –
CCCCNC(=O)C[C@@H]1C[C@@]2(C(=O)OCC)CCC=C2N(Cc2ccco2)C1=O | 2.86% (inactive) | –
COc1ccc(Cl)cc1NC(=O)C1CC(=O)N(c2ccc(F)cc2)C1 (stereo not given) | -2.72% (inactive) | –
CC1Cc2[nH][nH]c(=O)c2C(C2CCCC2)O1 (stereo not given) | 3.75% (inactive) | –

Compound | activity, negative = less viability | Potency
CCCCCCCCCCOC(=O)Cn1c(COc2ccc(C)cc2)[n+](C)c2ccccc21 | – | 18.4 µM (active)
CC1(C(=O)Nc2ccc3c(c2)OCCO3)CCN1C(=O)Cc1cc(F)ccc1F (stereo not given) | 13.2% (inactive) | –
Cc1ccc(S(=O)(=O)N2CCOCC2)cc1NC(=O)c1ccncc1 | 0.491% (inactive) | –
CC1(C)CCSC(/C=C/c2ccccc2)=N1 | – | 23.1 µM (active)
CCOC(=O)[C@]12CCCC=C1N(CCC1=CCCCC1)C(=O)[C@H](CC(=O)NCCCOC)C2 | -1.32% (inactive) | –
O=C1CCC(C(=O)OCC(=O)Nc2ccc(OC(F)F)cc2)=NN1 | -0.926% (inactive) | –
Clc1cccc(Cl)c1OCCOCCNCc1ccccc1 | -2.39% (inactive) | –
Cc1cccc(C)c1NC(=O)N1CC(C)OC(C)C1 (stereo not given) | 2.26% (inactive) | –
COc1ccc(C(CNC(=O)c2ccc(OCc3cscn3)cc2)N2CCCC2)cc1 (stereo not given) | -5.47% (inactive) | –
COc1cc(C=NC2CCCCC2)ccc1O | 11.8% (inactive) | –
CCOc1ccc2[nH]c(=S)sc2c1 | 11.6% (inactive) | –
CC(C)c1cc(C(=O)NC2CCCCCC2)c2ccccc2n1 | -7.58% (inactive) | –
O=S1(=O)CC(N2CCN(Cc3ccccc3F)CC2)CN1Cc1cn(Cc2ccccc2)nn1 (stereo not given) | 8.96% (inactive) | –
O=C(Nc1nnc(SCc2ccccc2Cl)s1)c1cccc([N+](=O)[O-])c1 | – | 18.4 µM (active)
COc1ccc2sc(-c3ccc(S(C)(=O)=O)cc3)c(-c3ccc(C(N)=O)cc3)c2c1 | -27.8% (inactive) | –
CCCCn1nnnc1C(c1cccc(OC)c1OC)N1CCN(C/C=C/c2ccccc2)CC1 (stereo not given) | -22.9% (inactive) | –
COc1ccccc1Cc1c(-c2ccc(Cl)cc2)nc2c3ccccc3ccn12 | 4.95% (inactive) | –
Cc1c(C(=O)NCC2CC2)sc(=O)n1Cc1cccc(F)c1 | 11% (inactive) | –
O=c1oc2ccccc2cc1-c1csc(Nc2ccc(O)cc2)n1 | – | 14.6 µM (active)
COc1ccc2sc(-c3ccc(S(C)(=O)=O)cc3)c(C#Cc3cncn3C)c2c1 | – | 20.6 µM (active)
O=C(Nc1ccccc1)c1ccccc1OCc1ccccc1 | 14.1% (inactive) | –
COc1cccc(OCCOc2cccc(/C=N/n3cnnc3)c2)c1 | -3.11% (inactive) | –
COc1cc(OC)c2c(-c3cccc(-c4cccc(N)c4)c3)cc(=O)oc2c1 | – | 6.51 µM (active)
CC(=O)Nc1ccc(Nc2c3ccccc3nc3ccccc23)cc1 | – | 14.6 µM (active)
OC[C@@H]1CN(Cc2ccc3c(c2)OCO3)C[C@H](n2cnc3c(NCc4ccco4)ncnc32)O1 | 8.23% (inactive) | –
